Test results published in PubChem BioAssay (NCATS).
Records with an inconclusive call do not appear. Unmarked numbers belong to inactive results. The source made the active and inactive calls. Calls come from the whole dose curve; as a rule, active = well fitted cell-killing curve with a large enough effect; inconclusive = small, poorly fitted or top-dose-only effect; inactive = flat fitted curve, though single readings scatter.

assay: Cell Viability - LYMP2-020 (AID 986); conditions: series mostly up to 92.2 µM; activity change, negative = viability loss: at the top concentration;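 note: cells exposed to compound for 24 h at 37 °C; nearly all actives have a fitted effect of over 55% in size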;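 for activity change, negative = viability loss: plate controls were DMSO only for no effect and tetraoctylammonium bromide at 92 µM for full effect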
Description: NIH Chemical Genomics Center [NCGC]
NIH Molecular Libraries Screening Centers Network [MLSCN]
National Institutes of Environmental Health Sciences [NIEHS]
National Toxicology Program [NTP]
We have developed a 1536-well cell-based assay for quantitative high throughput screening (qHTS) against a number of cell lines to determine in vitro cytotoxicity of small molecules. This particular assay uses a human lymphoblastoid cell line (LYMP2-020) purchased from Coriell Institute for Medical Research.
NCGC Assay Protocol Summary:
The CellTiter-Glo luminescent cell viability assay (Promega) is a homogeneous method to measure the number of viable cells in culture. The end point readout of this assay is based on quantitation of intracellular ATP, an indicator of metabolic activity, using the luciferase reaction. Luciferase catalyzes the oxidation of beetle Luciferin to oxyluciferin and light in the presence of ATP. The luminescent signal is proportional to amount of ATP present.
Using the CellTiter-Glo luminescent cell viability assay, the amount of cellular ATP was measured in the lymphoblastoid cell line with complete culture medium following compound treatment for 24 hours. The assay was performed in opaque white Kalypsys 1536-well plates. In the screen, tetraoctylammonium bromide was used as positive control. Library compounds were measured for their ability to cause acute toxicity in the cell line, as reflected by a decrease in intracellular ATP levels, in a concentration-dependent manner. […] AC50 values were determined from concentration-response data modeled with the standard Hill equation.
qHTS protocol for CellTiter Glo lymphoblastoid cellular assay
[Step] [Parameter] [Value] [Description]
1. Reagent; 5 uL; 2500 lymphoblastoid cells/well
2. Time; 5 hr; 37 C incubation
4. Controls; 23 nL; Tetraoctylammonium bromide 6.4pM to 92 uM
5. Time; 24 hr; 37 C incubation
6. Reagent; 5 uL; CellTiter Glo reagent
7. Time; 30 min; Room Temperature
8. Detection; Luminescence; Viewlux plate reader
Keywords: cell viability, cytotoxicity, lymphoblastoid cell line, luminescence, NTPHTS, NTPHTS_NCGC, NIEHS, DSSTox, MLSMR, MLSCN, NIH Roadmap, qHTS, NCGC
Potency is the fitted concentration of half-maximal effect.

Structure (SMILES) | Potency | activity change, negative = viability loss
CC(C)(C)c1ccc(O)c(O)c1 | 50.1 µM (active) | 
C1=CC2C3C=CC(C3)C2C1 (stereo not given) |  | 1.53%
CC(C)(c1ccc(O)cc1)c1ccc(O)cc1 | inactive | 
Cc1ccc(O)cc1 |  | -3.66%
COc1cc(C=O)ccc1O |  | -9.02%
Nc1cccc2c(N)cccc12 |  | -21.7%
OCc1c[nH]c2ccccc12 |  | -4.11%
CCCCC(CC)COC(=O)c1ccccc1C(=O)O (stereo not given) |  | -9.35%
Cc1cc(C(C)(C)C)c(O)c(C(C)(C)C)c1 |  | 2.61%
Brc1ccccc1-c1ccccc1 |  | 0.696%
O=C(NO)c1ccccc1 |  | -3.1%
Oc1ccccc1 |  | -0.11%
Nc1c2ccccc2nc2ccccc12 | 10 µM (active) | 
Nc1ccc(O)cc1 | 31.6 µM (active) | 
CCCC(=O)c1cc(O)c(O)cc1O |  | -15.2%
CCCCCCCCCCCCCCCC[n+]1ccccc1 | 15.8 µM (active) | 
c1ccc2occc2c1 |  | 7.55%
O=C(Oc1ccccc1)c1ccccc1O |  | -5.27%
O=C(c1ccccc1)c1ccccc1 |  | -10%
CC(C)C(C)(C)C(C)(C)C(C)(C)S |  | -1.95%
